Bioassay records from PubChem BioAssay.
LmPK inh = blocks Leishmania mexicana pyruvate kinase activity | purified LmPK, Kinase-Glo ATP luminescence, 1 h | Q27686 | 0.37% of 290,000 active | Potency, µM (doses to about 57.5 µM), without a hit: at the highest dose activity change, negative = inhibition, actives largely listed as inhibitors
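Purified LmPK (0.1 nM) with 0.5 mM PEP and 0.1 mM ADP in imidazole buffer pH 7.2 with MgCl2/KCl, 1 h at room temperature. ATP formed was read by luciferase luminescence and normalized to no-enzyme and uninhibited controls.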
Giardia FBPA inh-1 = inhibitors of Giardia lamblia fructose-1,6-bisphosphate aldolase; AID 2451; purified Giardia FBPA; 0.71% of 290,000 active; Potency, µM (titrated, usually from 59.6 µM), inactives show at the highest dose activity, negative = inhibition, most hits filed as inhibitors; A8B2U2; also: nearly all actives have a fitted effect of over 55% in size
Target sequence (A8B2U2 whole entry, looked up): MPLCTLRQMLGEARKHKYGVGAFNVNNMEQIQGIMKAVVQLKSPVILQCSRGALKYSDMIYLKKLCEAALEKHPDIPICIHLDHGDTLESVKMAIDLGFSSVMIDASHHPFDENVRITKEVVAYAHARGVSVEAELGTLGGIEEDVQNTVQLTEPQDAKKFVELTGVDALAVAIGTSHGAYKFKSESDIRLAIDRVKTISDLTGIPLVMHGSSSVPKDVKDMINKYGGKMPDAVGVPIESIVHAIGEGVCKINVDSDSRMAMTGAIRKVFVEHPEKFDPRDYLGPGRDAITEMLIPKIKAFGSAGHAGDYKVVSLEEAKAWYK
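40 nM FBPA preincubated 10 min at RT with compound (up to 57.5 uM final), then substrate plus GAPDH/TPI/NAD/arsenate coupling and diaphorase/resazurin added. Fluorescence read after 20 min at RT, 525/598 nm.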
Tb PYK inh = T. brucei pyruvate kinase inhibition | AID 624173 | 0.12% of 410,000 active | TbPYK enzyme, Kinase-Glo Plus ATP luminescence, 45 min | Q57TT1 | Potency, µM (top dose mostly 76.8 µM), without a hit: at the top dose activity, negative = inhibition, hits mostly inhibitors; also: nearly all actives have a fitted effect of over 50% in size
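Quantitative HTS: titrated library compounds versus trypanosomal pyruvate kinase in TEA buffer (pH 7.2) containing KCl, MgCl2, BSA and Tween-20. Reactions were initiated with ADP, 130 uM final. Kinase-Glo Plus luminescence was read after 45 min at RT.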
RE007 growth inh = less growth of the S. pombe RE007 Vpr strain; 0.21% of 360,000 active; S. pombe RE007 Vpr strain, BacTiter-Glo ATP luminescence, 24 h; Potency, µM (doses to about 92.2 µM), without a hit: top-dose activity change, negative = less growth, hits mostly inhibitors; active = well fitted falling curve with a large enough effect; inconclusive = small, poorly fitted or top-dose-only effect; inactive = no such curve, though single readings can be large or run the other way; also: nearly all actives have a fitted effect of over 50% in size
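Fission yeast strain RE007, carrying one chromosomally integrated HIV-1 vpr copy, was seeded at OD 0.01 in PMG+AL medium with 23 nL pinned compound. After 24 h at 30 °C and 99% humidity, viability was read by BacTiter-Glo luminescence.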
Giardia growth = Giardia lamblia growth inhibition; shares compounds with Giardia FBPA inh-1; Giardia lamblia trophozoite growth inhibition; Potency, µM (highest dose often 57.5 µM), for inactives: at the highest dose activity change, negative = inhibition, most hits filed as inhibitors; 5% of 1,500 active; AID 2785;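 also: trophozoites exposed to compound for 48 h at 37 °C; nearly all actives have a fitted effect of over 70% in size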
Mammalian tox = counter-screen for Giardia aldolase inhibitors: mammalian cell toxicity; shares compounds with Giardia FBPA inh-1; mammalian cell viability counter-screen, qHTS; Potency, µM (titrated, usually from 57.5 µM), without a hit: at the highest dose viability change, negative = toxicity, most hits filed as inhibitors; 4% of 1,500 active; AID 2786;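 also: Chinese hamster ovary cells used as mammalian cytotoxicity surrogate; viability measured as cellular ATP by luminescence; compound exposure lasted 48 h before reading; nearly all actives have a fitted effect of over 60% in size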
Giardia FBPA inh-2 = confirmation of Giardia fructose-bisphosphate aldolase inhibitors; shares compounds with Giardia FBPA inh-1; Potency, µM (top dose mostly 57.5 µM), for the others: at the highest dose activity change, negative = inhibition, usual class: inhibitors; 5% of 1,500 active; purified Giardia aldolase enzyme activity, qHTS; AID 2787; also: nearly all actives have a fitted effect of over 45% in size
Rabbit aldolase = rabbit FBP aldolase inhibition by Giardia aldolase hits. 4% of 1,500 active. shares compounds with Giardia FBPA inh-1. Rabbit muscle FBPA enzyme inhibition, selectivity counter-screen. Potency, µM (titrated, usually from 57.5 µM), without a hit: at the highest dose activity, negative = inhibition, usual class: inhibitors; also: nearly all actives have a fitted effect of over 60% in size
Target sequence (P00883 whole entry, looked up): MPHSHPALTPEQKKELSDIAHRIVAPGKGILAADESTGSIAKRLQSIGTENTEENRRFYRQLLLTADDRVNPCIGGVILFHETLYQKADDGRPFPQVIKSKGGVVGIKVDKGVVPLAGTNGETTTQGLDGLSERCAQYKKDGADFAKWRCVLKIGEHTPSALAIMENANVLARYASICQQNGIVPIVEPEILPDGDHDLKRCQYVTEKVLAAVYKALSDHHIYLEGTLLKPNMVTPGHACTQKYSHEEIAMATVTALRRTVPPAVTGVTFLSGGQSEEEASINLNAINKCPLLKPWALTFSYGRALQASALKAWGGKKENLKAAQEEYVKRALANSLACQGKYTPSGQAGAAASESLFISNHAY
GAPDH coupling = GAPDH inhibition flagged for Giardia aldolase hits; shares compounds with Giardia FBPA inh-1; Potency, µM (titrated, usually from 57.5 µM), for inactives: at the highest dose activity change, negative = inhibition, most hits filed as inhibitors; 6% of 1,500 active; GAPDH coupling enzyme counterscreen, biochemical, qHTS; also: nearly all actives have a fitted effect of over 55% in size
Starred values were filed as active, the others as inactive; ! = not active in a repeat; [ ] = dose if it differs, or a comment. An excerpt weighted towards active compounds, which were near 0.95% of everything screened. Unless noted, calls follow the shape of the dose curve; as a rule, active = well fitted curve in the direction sought with a large enough effect; inconclusive = small, poorly fitted or top-dose-only effect, or another doubt; inactive = no such curve, though single readings can be large; an effect the other way counts as inactive or inconclusive. % is scaled to controls: 0 for no effect and ±100 for the full control effect; potency is read from the fitted curve at half-maximal effect.

`CN1CCN(C(=S)NC(=O)c2cccc([N+](=O)[O-])c2)CC1` gave LmPK inh 1.3%, Giardia FBPA inh-1 1.78µM*, Tb PYK inh 4.8%, RE007 growth inh -4.4%, Giardia growth -21.8%[38.3 µM], Mammalian tox -16.2%, Giardia FBPA inh-2 -4.8%, Rabbit aldolase -0.1% and GAPDH coupling -1.0%.
COC(=O)c1ccc(N=Nc2c(C)[nH]n(-c3ccccc3)c2=O)cc1 was read as LmPK inh 3.5%, Giardia FBPA inh-1 12.6µM*, Tb PYK inh 1.1%, RE007 growth inh 4.6%, Giardia growth -24.0%, Mammalian tox 17.7%, Giardia FBPA inh-2 7.7%, Rabbit aldolase -2.0% and GAPDH coupling 7.8%.
Screening O=C1ON=C(c2ccccc2)/C1=C/c1ccc(O)c(O)c1 returned LmPK inh inconclusive, Giardia FBPA inh-1 3.98µM*, Tb PYK inh -29.4%, Giardia growth inconclusive, Mammalian tox -13.7%, Giardia FBPA inh-2 -25.2%, Rabbit aldolase -19.3% and GAPDH coupling 2.4%.
For COc1ccc(CNC(=O)CN(C)CC(=O)Nc2ccccc2Br)cc1 the results were Tb PYK inh 7.6% and RE007 growth inh 12.6%.
`CNC(=O)c1c(C)[nH]c(=S)c(C#N)c1-c1ccco1` gave LmPK inh 29.0%, Giardia FBPA inh-1 12.6µM*, Tb PYK inh 7.94µM*, RE007 growth inh 19.7%, Giardia growth 3.2%[10.4 µM], Mammalian tox 15.3%, Giardia FBPA inh-2 6.4%, Rabbit aldolase 1.3% and GAPDH coupling 13.4%.
`COc1ccc(OC)c(NC(=O)CN(C)CC(=O)Nc2ccccc2Br)c1` gave LmPK inh -1.2%, Giardia FBPA inh-1 17.7µM*, Tb PYK inh -12.2%, RE007 growth inh -2.3%, Giardia growth -14.2%, Mammalian tox 8.5%, Giardia FBPA inh-2 -4.1%, Rabbit aldolase 7.1% and GAPDH coupling 6.0%.
COc1cc(CN2CCN(C(=O)CC(C)C)CC2)cc(OC)c1O was read as LmPK inh -8.4%, Giardia FBPA inh-1 15.8µM*, Tb PYK inh 7.7%, RE007 growth inh 6.6%, Giardia growth inconclusive, Mammalian tox -18.6%, Giardia FBPA inh-2 3.98µM*, Rabbit aldolase inconclusive and GAPDH coupling -6.6%.
Screening Cc1ccc(C)c(NC(=O)CN2CCN(C3CCCCC3)C(=O)C2=O)c1 returned Tb PYK inh -1.4%.
`Cc1cccc(CN2CCN(Cc3ccco3)CC2)c1` gave LmPK inh -3.3%, Giardia FBPA inh-1 inconclusive, Tb PYK inh -2.0% and RE007 growth inh -17.7%.
`CCCCc1nc(Cl)c(CO)n1Cc1ccc(-c2ccccc2-c2nn[nH]n2)cc1` gave LmPK inh -5.6%, Giardia FBPA inh-1 12.6µM*!, Tb PYK inh -6.1%, RE007 growth inh 2.3%[18.4 µM], Giardia growth inconclusive, Mammalian tox 5.9%, Giardia FBPA inh-2 12.1%, Rabbit aldolase 25.6% and GAPDH coupling 19.6%.
`COc1ccc(COCC(O)CN2CCCC(C(F)(F)F)C2)cc1` (stereo not given) gave LmPK inh -7.2%, Giardia FBPA inh-1 11.2µM*, Giardia growth -14.5%, Mammalian tox 5.5%, Giardia FBPA inh-2 0.8%, Rabbit aldolase 4.2% and GAPDH coupling 13.8%.
O=C(Nc1ccccc1C(=O)O)/C(=C/c1ccc([N+](=O)[O-])cc1)NC(=O)c1ccc(Br)o1 was read as LmPK inh 2.5%, Giardia FBPA inh-1 17.7µM*, Tb PYK inh 4.2%, RE007 growth inh -1.6%, Giardia growth 72.9%, Mammalian tox 3.9%, Giardia FBPA inh-2 -21.1%, Rabbit aldolase -24.0% and GAPDH coupling -20.3%.
`CON(C)C(=O)Nc1ccc(Br)c(Cl)c1` gave Giardia FBPA inh-1 -6.4%.
For CCNC(=O)[C@H]1CCCN1C(=O)[C@H](CCCN=C(N)N)NC(=O)[C@H](CC(C)C)NC(=O)[C@H](CC(C)C)NC(=O)[C@@H](Cc1ccc(O)cc1)NC(=O)[C@H](CO)NC(=O)[C@@H](Cc1c[nH]c2ccccc12)NC(=O)[C@H](Cc1cnc[nH]1)NC(=O)[C@@H]1CCC(=O)N1 the results were Tb PYK inh -5.9%.
For Cc1cccc(NC(=O)CS(=O)(=O)c2cccc3nsnc23)c1 the results were Tb PYK inh -2.0%.
O=C(O)c1ccccc1-c1ccc(/C=C2\SC(=O)N(c3ccccc3)C2=O)o1 was read as LmPK inh 2.2%, Giardia FBPA inh-1 -3.3%, Tb PYK inh 0.2% and RE007 growth inh 1.4%.
Screening Cn1c(SCC(=O)c2ccccc2)nnc1-c1cnccn1 returned LmPK inh -10.3%, Giardia FBPA inh-1 20µM*, Tb PYK inh inconclusive, RE007 growth inh -13.0%, Giardia growth 16.8%, Mammalian tox -3.9%, Giardia FBPA inh-2 8.3%, Rabbit aldolase 2.3% and GAPDH coupling 5.7%.
`N/C(=N\NC(=O)Nc1ccccc1)c1ccccn1` gave LmPK inh -0.6%, Giardia FBPA inh-1 19.9µM*, Tb PYK inh -0.2%, RE007 growth inh -3.2%, Giardia growth -10.2%[10.4 µM], Mammalian tox -0.9%, Giardia FBPA inh-2 -6.6%, Rabbit aldolase 5.1% and GAPDH coupling -1.3%.
Screening O=C(NCCc1ccccc1)c1cccc(Br)n1 returned Giardia FBPA inh-1 0.4%[89.2 µM].
`COc1ccc(CNC2CCSc3ccccc32)cc1OC` (stereo not given) gave LmPK inh -3.6%, Giardia FBPA inh-1 28.2µM*, Tb PYK inh 31.9%, RE007 growth inh -18.5%, Giardia growth 8.3%[10.4 µM], Mammalian tox 25.0%, Giardia FBPA inh-2 0.9%, Rabbit aldolase 4.4% and GAPDH coupling 2.6%.
Nc1ccc(-c2nc3ccccc3s2)cn1 was read as LmPK inh -8.7%, Giardia FBPA inh-1 8.6%, Tb PYK inh -7.5% and RE007 growth inh -14.8%.
`COc1ccc(N2CCN(CC(O)COCc3ccccc3)CC2)cc1` (stereo not given) gave LmPK inh 1.2%, Giardia FBPA inh-1 -12.2%, Tb PYK inh -16.4% and RE007 growth inh -11.8%.
C=CCSc1nc2sc3c(c2c(=O)[nH]1)CC(C)(C)OC3 was read as Tb PYK inh -1.4% and RE007 growth inh -13.0%.
For CCC(=O)N1CCN(c2ccc(NC(=O)c3cc4ccccc4o3)cc2Cl)CC1 the results were LmPK inh -1.4%, Giardia FBPA inh-1 inconclusive, Tb PYK inh 3.9% and RE007 growth inh -12.8%.
